Source: article PMC4552634, “A New Set of Chemical Starting Points with Plasmodium falciparum Transmission-Blocking Potential for Antimalarial Drug Discovery” (PLoS ONE, 2015)
In all, about 13,000 compounds went through this assay and about 3,200 (25%) showed an effect of 50% or more. Some of the results follow.

test system: P. falciparum stage V gametocytes; design: BacTiter-Glo ATP luminescence viability of purified stage V gametocytes in 384-well plates, per cent inhibition versus DMSO; conditions: 48 h, 5 µM; inhibitor

SMILES | % Inhibition [%]
Cc1nc2c(-n3cc(Cn4ccnc4)c4ccccc43)ncnc2n1-c1ccc(Cl)cc1Cl [TCMDC-136514] | 37.26
COc1ccc(S(=O)(=O)NCCC2CCN(CCCCCNC(=O)C=Cc3ccc(Cl)c(Cl)c3)CC2)cc1 [TCMDC-139584] | 28.62
CCNc1cc(C(=O)N[C@@H](Cc2ccccc2)[C@H](O)CN[C@@H](C)c2ccccc2)cc(N2CCCC2=O)c1 [TCMDC-138823] | 8.317
CN(CCN)Cc1cccc(-c2ccc(-c3nc4cc(C(F)(F)F)ccc4[nH]3)s2)c1.O=C(O)C(F)(F)F [TCMDC-132820] | 44.42
COc1cc(OC)nc(-c2cccc(NC(=O)c3ccc4c(=O)n(CCN5CCCCC5)cnc4c3)c2)n1 [TCMDC-132360] | -43.17
COc1cccc(C23N=C(Nc4nc5ccccc5[nH]4)NC2(c2cccc(OC)c2)NC(Nc2nc4ccccc4[nH]2)=N3)c1 (stereo not drawn) [TCMDC-139087] | 19.76
COc1ccc(-c2cc(C(=O)N[C@@H](CC3CCCCC3)C(=O)NC3CCCc4ccccc43)ccc2O)cc1 (some centres unmarked) [TCMDC-140806] | 24.41
FC(F)(F)c1cccc(CNCC2CCN(CC3CCCCC3)CC2)c1 [TCMDC-141677] | -8.545
CCOC(=O)c1ccc(-c2cnc(N)c(-c3nc4c(C)cccc4[nH]3)c2)cc1 [TCMDC-135560] | 19.55
CCN(CC)CCCN1CCN(C(=O)c2cccc(-c3noc(C(F)(F)F)n3)c2)CC1 [TCMDC-132421] | -5.247
COc1ccc2nccc(N3C[C@H]4C[C@@H]3CN4CCNCc3ccc4c(n3)NC(=O)CS4)c2n1 [TCMDC-134685] | 4.783
CC(C)(C)c1ccc2nc(-c3ccc(/C=C/C(=O)NC4CCN(Cc5ccccc5)CC4)cc3)[nH]c2c1 [TCMDC-140456] | 48.62
CC(=O)Nc1ncc(C(=O)Nc2ccc(-c3cccc(-c4nc5ccc(C(F)(F)F)cc5[nH]4)c3)cc2)s1 [TCMDC-136919] | -27.65
CCc1cc(CNC2CCN(CCc3c(F)cnc4ccc(OC)nc34)CC2)cc2c1OCCO2 [TCMDC-136290] | 31.48
CC(C)NCc1ccc(-c2ccc(CN3CCCC(c4ccccc4)C3)cc2)c(C(=O)NC2Cc3ccccc3C2)c1 (stereo not drawn) [TCMDC-134700] | 9.317
O=S(=O)(NCCN1CCCC1)c1ccc(-c2cccc(CNC3Cc4ccccc4C3)c2)cc1 [TCMDC-132215] | 70.89
COc1ccc(CN2CCC(CNCc3cccc(-c4ccccc4)c3)CC2)cc1 [TCMDC-141349] | 97.96
COc1ccccc1N1CCN(Cc2c(O)ccc3cc(Br)ccc23)CC1 [TCMDC-123565] | 17.32
CCOc1cc(NC(=O)Nc2ccnc3ccccc23)cc(OC)c1 [TCMDC-139788] | 14.31
COc1ccccc1Cn1ccnc1SCC(=O)Nc1cc(C(F)(F)F)ccc1Cl [TCMDC-124736] | -16.43
Cc1nc(NCc2ccccc2)cc(NCC(O)c2ccc(O)cc2)n1 (centres unmarked) [TCMDC-135163] | 19.67
COc1ccc(OCCCCON2C(N)=NC(N)=NC2(C)C)cc1 [TCMDC-131732] | 29.82

SMILES | % Inhibition [%]
COc1c(C2CCN(CCCCNC(=O)c3ccc(-c4ccc(Cl)cc4)c(O)c3)CC2)ccc2c1CCCC2 [TCMDC-134282] | 111.5
N=C(N)c1cc(Cl)cc(NC(=O)Nc2cc(Cl)cc(C(=N)N)c2)c1 [TCMDC-124110] | -2.183
CCc1ccc(OCc2ccccc2C(=O)Nc2ccc3nc(C)cc(N)c3c2)cc1 [TCMDC-125882] | 102.8
COc1ccc(NC(=O)/C=C/c2ccc(Cl)c(Cl)c2)cc1N1CCN(C)CC1 [TCMDC-139042] | -34.01
c1ccc(Oc2ccc(Nc3ccnc(Nc4ccc(OCCN5CCCCC5)cc4)n3)cc2)cc1 [TCMDC-138583] | -73.3
O=C(CCc1cccnc1)Nc1ccc(-c2cccc(-c3nc4ccc(F)cc4[nH]3)c2)cc1 [TCMDC-132146] | -0.1199
O=C1c2ccccc2-n2c1nc1ccccc1c2=O [TCMDC-125859] | -11.25
CC(=O)Nc1ccc([N+](=O)[O-])c2c(Br)cccc12 [TCMDC-125386] | -53.09
CCOc1cc(-c2nnc3[nH]c(=O)n(C)c(=O)c3n2)ccc1OC(C)C [TCMDC-124558] | -22.82
Cc1cccc2nc(-c3ccc(-c4cccc(CN5CCCC(N)C5)c4)s3)[nH]c12.O=C(O)C(F)(F)F (stereo not drawn) [TCMDC-133874] | 63.62
Clc1ccc2nnc(-c3c(Cl)cccc3Cl)n2n1 [TCMDC-124489] | 23.9
CN(C)CCOc1cc(NC(=O)Nc2ccc(-c3ccncc3)c(C(F)(F)F)c2)ccc1Cl [TCMDC-139224] | -31.22
O=C(Nc1cccc(-c2cccc(-c3nc4ccccc4[nH]3)c2)c1)c1cccnc1 [TCMDC-136928] | 76.9
O=C(NCCCCN1CCC(c2c[nH]c3ccccc23)CC1)c1sc(-c2ccc(C(F)(F)F)cc2)nc1CO [TCMDC-138780] | -12.54
CC(C)[C@@H](NC(=O)NC1CCC(CCN2C3CCC2CC(OC(=O)C(CO)c2ccccc2)C3)CC1)C(O)(c1ccccc1)c1ccccc1 (some centres unmarked) [TCMDC-136458] | 45.88
CCOc1ccccc1C(=O)Nc1cccc(-c2nc3ncccn3c2C)c1 [TCMDC-124461] | 18.92
O=C(NCCN1CCCC1)c1cccc(Nc2nccc(Nc3ccc(Oc4ccccc4)cc3)n2)c1 [TCMDC-138602] | -15.16
COc1cc(-n2c(CN3CCCC3)nc3cc(-c4ccc(Cl)cc4)sc3c2=O)ccc1OCCN1CCCC1 [TCMDC-135298] | 36.8
Cc1cc2nc(-c3ccc(SCC(=O)Nc4ccc5c(c4)OCCO5)nc3)[nH]c2cc1C [TCMDC-125353] | 21.88
COc1ccc(C(=O)CCC(=O)N(Cc2ccc(-c3ccc(CNCCc4ccc(S(C)(=O)=O)cc4)cn3)cc2)C(C)CN(C)C)cc1F (centres unmarked) [TCMDC-141512] | 102.4
CN(C)CCCSc1ccccc1NC(=O)C=Cc1ccccc1 [TCMDC-125843] | 7.207
COc1cccc(NC(=O)Nc2ccc(Nc3nc(C)cc(N4CCCC4)n3)cc2)c1 [TCMDC-124957] | -12.57

SMILES | % Inhibition [%]
Cc1nn(C)c(C)c1CN(Cc1nc(-c2cccc(Oc3ccccc3)c2)oc1C)C1CC1 [TCMDC-124629] | 8.903
Cc1c(CN2CCCCC2)cccc1OCCCNc1nc(NCCc2ccc(O)cc2)nc(N2CCNCC2)n1 [TCMDC-134046] | 87.79
Cn1nc(-c2cccc(CNCCc3cccs3)c2)c2cnc(NC3CCCC3)nc21 [TCMDC-135031] | 12.01
CCCC[C@@H](C(=O)NCc1ccccc1C(F)(F)F)N1C(=O)CCC1C(=O)Nc1ccc([N+](=O)[O-])cc1 (stereo partly drawn) [TCMDC-141409] | 20.34
CCCCCCN1CCN(Cc2cccc(NC(=O)c3cc4ccccc4o3)c2)CC1 [TCMDC-134620] | -12.01
Cc1ccc2c(NN=Cc3cccc(Cl)c3)cc(C)nc2c1 [TCMDC-142064] | 91.21
CCOc1ccc2ccccc2c1C(=O)Nc1cc(C)nn1-c1nc(C)cc(=O)[nH]1 [TCMDC-124946] | -19.22
Cc1nnc(-c2cccc(Nc3ccnc4cc(-c5nccs5)ccc34)c2)o1 [TCMDC-138335] | 93.46
CCOC(=O)c1c(NC(=O)c2ccccc2)sc2c(O)c(CN(CC)CC)ccc12 [TCMDC-124066] | -13.75
O=C(O)c1cccc2c(-c3ccncc3)cccc12 [TCMDC-139219] | 9.999
Cc1noc(C)c1-c1ccc2c(Nc3ccc(Cl)cc3)c(C(N)=O)cnc2c1.Cl [TCMDC-136010] | 9.933
COc1ccc(-c2ccc(CNC(=O)c3cccc(C#N)c3)c(F)c2)cc1CN1CCCN(C)CC1 [TCMDC-133367] | 3.232
Cc1[nH]c(C)c(-c2ccc(Oc3cccc(OC(F)(F)F)c3)cc2)c(=O)c1Cl [TCMDC-137389] | 30.57
CCN(CC)CCCCOc1ccc2c(c1)C(=O)c1cc(OCCCCN(CC)CC)ccc1-2 [TCMDC-124163] | 88.71
CS(=O)(=O)c1cccc(-c2cnc3[nH]cc(-c4cccc(CCN)c4)c3c2)c1 [TCMDC-136307] | 108.4
CN1CCCN(Cc2cccc(-c3ccc(NC(=O)c4ccc(Cl)cc4)cc3)c2)CC1 [TCMDC-132667] | 81.69
O=C(NCC1CCC(C(=O)NCc2cccc(C(F)(F)F)c2)CC1)c1ccc(O)c(-c2ccc(Cl)c(Cl)c2)c1 (stereo not drawn) [TCMDC-140886] | 8.372
Cc1cccc(CN2CCN(c3ncc(C(=O)NC4CC4)cc3Cl)CC2)c1 [TCMDC-134604] | 4.534
O=C(NCCCCN1CCC(c2ccc3c(c2O)CCCC3)CC1)c1ccc(NC(=O)c2ccc(Cl)cc2)cc1 [TCMDC-138645] | 88.57
CCCCc1cc(=O)oc2cc(C)cc(OCc3ccccc3F)c12 [TCMDC-125642] | 42.72
Nc1ccc(-c2nc3ccc(Cc4ccc5nc(-c6ccc(N)cc6)[nH]c5c4)cc3[nH]2)cc1 [TCMDC-123486] | 52.65
